Only a selection was taken, and hits are over-represented in it overall.
Shiga toxin inh = Shiga toxin inhibition. Vero cells, Shiga toxin protein synthesis inhibition reporter. inhibition, % at 38.7 µM. 290,000 tested, 9.2% active. AID 2315; in the data active = inhibition mostly above about 28%, no sharp cut-off; inactive = mostly below about 43%
FBPA Giardia inh = Giardia lamblia aldolase inhibition. purified Giardia FBPA. Potency, µM (titrated, usually from 59.6 µM), usual class: inhibitors. 290,000 tested, 0.71% active; note: nearly all actives have a fitted effect of over 55% in size
Target sequence (A8B2U2 whole entry, looked up): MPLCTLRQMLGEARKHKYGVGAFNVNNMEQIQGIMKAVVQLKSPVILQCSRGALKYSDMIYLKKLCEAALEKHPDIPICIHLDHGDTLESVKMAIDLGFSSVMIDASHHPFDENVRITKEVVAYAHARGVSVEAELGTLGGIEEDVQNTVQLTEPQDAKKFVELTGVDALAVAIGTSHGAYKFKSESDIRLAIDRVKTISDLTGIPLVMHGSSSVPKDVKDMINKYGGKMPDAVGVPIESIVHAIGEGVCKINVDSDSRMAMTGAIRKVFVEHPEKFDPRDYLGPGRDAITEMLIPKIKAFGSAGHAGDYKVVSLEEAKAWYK
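40 nM FBPA preincubated 10 min at RT with compound (up to 57.5 uM final), then substrate plus GAPDH/TPI/NAD/arsenate coupling and diaphorase/resazurin added. Fluorescence read after 20 min at RT, 525/598 nm.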
RE007 growth inh = less growth of the S. pombe RE007 Vpr strain; 360,000 tested, 0.21% active; S. pombe RE007 Vpr strain, BacTiter-Glo ATP luminescence, 24 h; Potency, µM (series often up to 92.2 µM), hits mostly inhibitors; active = well fitted falling curve with a large enough effect; inconclusive = small, poorly fitted or top-dose-only effect; inactive = no such curve, though single readings can be large or run the other way; note: nearly all actives have a fitted effect of over 50% in size
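Fission yeast RE007 carrying one integrated HIV-1 vpr copy, seeded at OD 0.01 in PMG+AL medium with 23 nL pinned compound. Grown 24 h at 30 degrees; viability read by BacTiter-Glo luminescence after 5 min.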
LmPK inh = blocks Leishmania mexicana pyruvate kinase activity; Q27686; purified LmPK, Kinase-Glo ATP luminescence, 1 h; Potency, µM (series often up to 57.5 µM), hits mostly inhibitors; 290,000 tested, 0.37% active
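Kinase-Glo luminescence read after 1 h RT reaction of 0.1 nM LmPK with 0.5 mM PEP and 0.1 mM ADP. Activity scaled between uninhibited and enzyme-free controls.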
Tb PYK inh = inhibitors of Trypanosoma brucei pyruvate kinase; Q57TT1; TbPYK enzyme, Kinase-Glo Plus ATP luminescence, 45 min; Potency, µM (doses to about 76.8 µM), hits mostly inhibitors; 410,000 tested, 0.12% active; note: nearly all actives have a fitted effect of over 50% in size
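Enzyme and substrate buffer are dispensed first and compound is pin-transferred. ADP at 130 uM final then starts the reaction, which runs 45 min at room temperature. Detection reagent is added for 10 min before luminescence is imaged.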
CHX counter = affects cycloheximide protein synthesis inhibition readout, counter-screen. cell reporter, cycloheximide protein synthesis inhibition counterscreen. max response, %. 300,000 tested, 12% active; in the data active = max response mostly above about 13%, no sharp cut-off; inactive = mostly below about 14%; note: read at 38.3 µM for the half of the compounds with a filed dose
Hits are given with their value; [ ] = remark or other dose. Unless noted, calls come from the whole dose curve; as a rule, active = well fitted curve in the direction sought with a large enough effect; inconclusive = small, poorly fitted or top-dose-only effect, or another doubt; inactive = no such curve, though single readings can be large; an effect the other way counts as inactive or inconclusive.

CCCCNC(=O)c1nc(-c2ccccc2)oc1-c1ccc(Cl)cc1 was read as RE007 growth inh inactive.
O=C(CSc1ccc(-c2ccco2)nn1)N1CCCCC1 was read as Shiga toxin inh 62, FBPA Giardia inh 13µM, RE007 growth inh inactive, LmPK inh inactive, Tb PYK inh inactive and CHX counter 61.
Cc1ccc(-c2cc3nc(-c4ccccc4)cc(N4CCOCC4)n3n2)cc1 was read as Shiga toxin inh inactive, FBPA Giardia inh inactive, RE007 growth inh inactive, LmPK inh inactive, Tb PYK inh inactive and CHX counter 23.
Screening Brc1ccc(-c2cn3nc4c(nc3n2)CCCC4)cc1 returned Shiga toxin inh 122, FBPA Giardia inh inactive, RE007 growth inh inactive, LmPK inh inconclusive, Tb PYK inh inactive and CHX counter 46.
Screening O=S1(=O)c2ccccc2N(Cc2ccccc2)c2ccccc21 returned Tb PYK inh inactive.
For O=C(Nc1ccc(COc2ccccc2)cc1)Oc1ccccc1N1CCOCC1 the results were Shiga toxin inh inactive, FBPA Giardia inh inactive, RE007 growth inh inactive, LmPK inh inactive, Tb PYK inh inactive and CHX counter 17.
Screening CCCc1cc(=O)[nH]c(SCC(=O)c2[nH]c(C)c(C(=O)OCC)c2C)n1 returned Shiga toxin inh inactive, FBPA Giardia inh inactive, RE007 growth inh inactive, LmPK inh inactive, Tb PYK inh inactive and CHX counter inactive.
Screening Nc1nc(N)nc(-c2ccccc2)n1 returned Shiga toxin inh inactive, FBPA Giardia inh inactive, RE007 growth inh inactive, LmPK inh inactive, Tb PYK inh inactive and CHX counter inactive.
`COC(=O)c1ccc(CSc2nc3ccc(C)cc3[nH]2)o1` gave Shiga toxin inh 37, FBPA Giardia inh inactive, RE007 growth inh inactive, LmPK inh inactive, Tb PYK inh inactive and CHX counter 27.
Screening Cc1ccc(Cl)cc1N1CCN(C(=O)CCS(=O)(=O)c2ccc3c(c2)NC(=O)CO3)CC1 returned Shiga toxin inh inactive, FBPA Giardia inh inactive, RE007 growth inh inactive, LmPK inh inactive, Tb PYK inh inactive and CHX counter inactive.
Screening O=c1cnnc(N/N=C/c2cccs2)[nH]1 returned Shiga toxin inh inactive, FBPA Giardia inh inconclusive, RE007 growth inh inactive, LmPK inh inactive, Tb PYK inh inactive and CHX counter inactive.
Screening COC(=O)C1[C@@H](OC)C(OC(=O)COc2ccc(OC)cc2)C[C@@H]2CN3CCc4c([nH]c5cc(OC)ccc45)[C@H]3C[C@H]12 (stereo partly specified) returned Tb PYK inh inactive.
Screening N#Cc1nc(-c2cccs2)oc1NCCc1ccccc1 returned Shiga toxin inh 74.2, FBPA Giardia inh inactive, RE007 growth inh inactive, LmPK inh inactive, Tb PYK inh inactive and CHX counter inactive.
`COc1ccc(N(CC(=O)NCCc2ccccc2)S(=O)(=O)c2ccc(OC)c(OC)c2)cc1` gave Tb PYK inh inactive.
CCCOC(=O)c1ccc(NC(=O)c2ccccc2[N+](=O)[O-])cc1 was read as Shiga toxin inh 91, FBPA Giardia inh inactive, RE007 growth inh inactive, LmPK inh inactive, Tb PYK inh inactive and CHX counter 38.
For O=C(NC1CCCCCC1)C(=S)NCCc1ccccc1 the results were Shiga toxin inh inactive, FBPA Giardia inh inactive, RE007 growth inh inactive, LmPK inh inactive, Tb PYK inh inactive and CHX counter inactive.
CN(C)c1ccc(N=Cc2cccn2C)cc1 was read as Shiga toxin inh 107.4, FBPA Giardia inh inactive, RE007 growth inh inactive, LmPK inh inactive, Tb PYK inh inactive and CHX counter 85.4.
CC(/C=C/c1ccccc1)=N\Nc1nc(C)cc(C)n1 was read as Shiga toxin inh 44, FBPA Giardia inh inactive, RE007 growth inh inactive, LmPK inh inactive, Tb PYK inh inactive and CHX counter 33.
Screening COC(=O)c1ccc(COc2ccc(C)cc2[N+](=O)[O-])o1 returned Shiga toxin inh 77, FBPA Giardia inh inactive, RE007 growth inh inactive, LmPK inh inactive, Tb PYK inh inactive and CHX counter 48.
Screening CC1CN(C(=O)CSc2nnc(-c3ccc(Cl)cc3)n2C)CC(C)O1 (stereo unspecified) returned Shiga toxin inh inactive, FBPA Giardia inh inactive, RE007 growth inh inactive, LmPK inh inactive, Tb PYK inh inactive and CHX counter 20.
For COc1ccc(-c2nc3ccccc3s2)cc1O the results were Shiga toxin inh inactive, FBPA Giardia inh inactive, RE007 growth inh inconclusive, LmPK inh 15.8µM, Tb PYK inh inactive and CHX counter inactive.
For O=C(O)CCCC(=O)N1N=C(c2ccccc2)CC1c1ccc2nccnc2c1 (stereo unspecified) the results were Shiga toxin inh inactive, FBPA Giardia inh inactive, RE007 growth inh inactive, LmPK inh inactive, Tb PYK inh inactive and CHX counter inactive.
Cc1c(NC(=O)c2cccc(NC(=O)COc3ccc(C#N)cc3)c2)c(=O)n(-c2ccccc2)n1C was read as RE007 growth inh inactive and Tb PYK inh inactive.
CC1(C(=O)NS(=O)(=O)Cc2ccccc2)CCN1C(=O)C1(c2ccc(Cl)cc2)CCC1 (stereo unspecified) was read as RE007 growth inh inactive and Tb PYK inh inactive.
O=C(Nc1ccccc1)c1cccc(S(=O)(=O)NCc2ccco2)c1 was read as Shiga toxin inh 52, FBPA Giardia inh inactive, RE007 growth inh inactive, LmPK inh inactive, Tb PYK inh inactive and CHX counter 50.
For COc1ccccc1-c1nnc(C2CCN(S(=O)(=O)c3ccccc3)CC2)o1 the results were Tb PYK inh inactive.
Screening CC(=O)c1sc(N/N=C\c2c(O)ccc3ccccc23)nc1C returned RE007 growth inh inactive and Tb PYK inh inactive.
`CC(CC(=O)N(CCC1=CCCCC1)c1c(N)n(Cc2ccccc2)c(=O)[nH]c1=O)c1ccccc1` (stereo unspecified) gave RE007 growth inh inactive and Tb PYK inh inactive.
For COc1cccc2oc(-c3ccccc3)cc(=O)c12 the results were Shiga toxin inh 33, FBPA Giardia inh inactive and CHX counter 29.
`COc1cccc(NC(=O)Cn2c(=O)n(-c3ccc(CC(=O)NCC4CCCO4)cc3)c(=O)c3ccccc32)c1` (stereo unspecified) gave Tb PYK inh inactive.
Cc1cccc(C(=O)N/N=C/c2ccc[nH]2)c1 was read as Shiga toxin inh 80, FBPA Giardia inh inconclusive, LmPK inh inactive, Tb PYK inh inactive and CHX counter 24.
Screening Cc1nnc(N2CCC(C(=O)NC(C)C)CC2)c2nn(-c3ccc(Cl)cc3)c(C)c12 returned Tb PYK inh inactive.
